Here are results for 14 compounds from PubChem BioAssay (NCATS).

Test [1] addresses Cytochrome P450 3A4 (Homo sapiens) (UniProt P08684). Description: qHTS Assay for Inhibitors and Substrates of Cytochrome P450 3A4 (AID 884). Also: nearly all actives have a fitted effect of over 50% in size. Also: potency is read from the fitted curve at half-maximal effect. In outline:
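Luminescent readout of luciferin produced by CYP3A4 (20 nM) dealkylation of Luciferin-PPXE, 25 uM (its KM). NADPH-driven reaction ran 60 min at RT after 10 min compound preincubation; data scaled to 57 uM ketoconazole as 100% inhibition.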
On the technique in general: Quantitative high-throughput screening tests each substance at several concentrations.

Test [2] has the same target. The test is described as follows: qHTS Assay for Activators of Cytochrome P450 3A4 (AID 885). Also: nearly all actives have a fitted effect of over 65% in size. Also: potency is read from the fitted curve at half-maximal effect. In a few lines:
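Using 20nM recombinant human CYP3A4 in potassium phosphate (200mM), substrate Luciferin-PPXE at 25uM, luminescent luciferin detection followed a 60-min RT NADPH reaction; data scaled to 57 uM ketoconazole.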

Test [3] can be described thus: Confirmation and Secondary Assay for Modulators of Hemoglobin Beta Chain Splicing at IVS2 705 locus (AID 930).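 Also: HeLa cells stably expressing the EGFP-705 splicing reporter; GFP fluorescence per well restored by corrected splicing of the IVS2-705 intron in EGFP; % of control where 0% means no effect.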 In outline:
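Assay measures total GFP intensity per well in HeLa EGFP-705 cells after 2 days with compound; mis-splicing normally truncates EGFP, so fluorescence indicates corrected splicing.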

Test [4] is described as follows: qHTS Assay for Lipid Storage Modulators (AID 1519; calls by dose curve). Particulars: Drosophila S3 cells, BODIPY lipid droplet/cell ratio, laser cytometry, cells loaded with oleic acid. In a few lines: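 Cells seeded at 5,000 per well were treated with compounds over a concentration series and loaded with oleic acid (400 uM, as added). Lipid droplet fluorescence (488 nm excitation, 500-530 nm channel) was read by laser-scanning cytometry and normalized to 20 uM Triacsin C.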

Test [5] in a line: Confirmation and Secondary Assay for Modulators of Hemoglobin Beta Chain Splicing at IVS2 654 locus (AID 910).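 Also: per-well total GFP intensity by laser scanning cytometry after 2-day treatment; % of control where 0% means no effect.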 In outline:
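HeLa cells stably carrying EGFP interrupted by mutant beta-globin IVS2-654 intron (CMV-driven) were treated with compound for 2 days at 37C; corrected splicing was scored as total peak GFP intensity per well (488 nm excitation, 500-520 nm emission).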

Test [6] has as its target Ubiquitin carboxyl-terminal hydrolase 1 (Homo sapiens) (UniProt O94782). The test is described as follows: Inhibitors of USP1/UAF1: Pilot qHTS (AID 504865).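 Also: rhodamine fluorescence freed from ubiquitin-rhodamine substrate followed over time; top concentration of the series differs between compounds; % is scaled to controls: 0 for no effect and ±100 for the full control effect; nearly all actives have a fitted effect of over 35% in size.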 In a few lines:
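Kinetic fluorescence assay: 1nM USP1/UAF1, 15 min compound preincubation, then 150nM Ub-Rho; 480/540 nm.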

Test [7] in a line: Primary qHTS for small molecule stabilizers of the endoplasmic reticulum resident proteome: Secreted ER Calcium Modulated Protein (SERCaMP) assay (AID 1508630). Also: % is scaled to controls: 0 for no effect and ±100 for the full control effect. In outline:
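The SH-SY5Y reporter protocol was run at 3 concentrations up to 38.3 uM (primary) or 11 concentrations (follow-up): 16 h compound, 100 nM thapsigargin for 4 h, then extracellular luciferase luminescence.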

Test [8] has as its target Mitogen-activated protein kinase 10 (Mus musculus) (UniProt Q61831). The test is described as follows: JNK3 AlphaScreen Assay (AID 530; active = well fitted curve in either direction with a large enough effect, not every such curve was filed as active;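 also: kinase came from lysate of stimulated human HepG2 cells; signal reports phosphorylation of biotinylated GST-cJun 1-79 at Ser73 with 10 µM ATP; % is scaled to controls: 0 for no effect and ±100 for the full control effect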). In a few lines: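 Phosphorylation of biotinylated GST-cJun(1-79) at Ser73 is measured by AlphaScreen proximity luminescence. Enzyme is JNK3 in HepG2 lysates activated with interleukin-1beta and tumor necrosis factor alpha; ATP is 10 uM final.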
(In Alpha technology, singlet oxygen from a donor bead excites a nearby acceptor bead.)

Test [9] deals with Lysosomal acid glucosylceramidase (Homo sapiens) (UniProt P04062). Description: Glucocerebrosidase-p2 (AID 348; in the data active = potency below about 10 µM; also: potency is read from the fitted curve at half-maximal effect). Particulars: purified GBA, blue fluorogenic substrate, 40 min. In outline: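 Normal human glucocerebrosidase (0.2 nM) with blue fluorogenic substrate (80 uM final) in citrate/phosphate pH 5.9 with 10mM sodium taurocholate, 0.01% tween-20; 40 min RT, NaOH/glycine stop; fluorescence Ex 365/Em 440; AC50 from a titration from 0.6 nM upwards.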

Test [10] in a line: AP1 Signaling Pathway (AID 357; active = well fitted curve in either direction with a large enough effect, not every such curve was filed as active;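 also: ME-180 reporter cells stimulated with EGF at its EC50 level; % is scaled to controls: 0 for no effect and ±100 for the full control effect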). In outline:
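Read-out was the 460nm/530nm emission ratio (excitation 405nm) after CCF4 loading for 2.5 hours at room temperature. Cells carried an AP-1-driven beta-lactamase reporter, were stimulated with EC50 EGF plus compound for 5 hours, and AC50 values came from titrations.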

Test [11] addresses Cytochrome P450 1A2 (Homo sapiens) (UniProt P05177). Description: p450-cyp1a2 (AID 410; calls by dose curve; also: potency is read from the fitted curve at half-maximal effect;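 as to activity change, negative = inhibition: -100% = full effect of reference inhibitor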). In outline: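 O-Demethylation of luciferin 6' methyl ether by human CYP1A2 is monitored as luciferase luminescence. Substrate sits at Km (100uM); enzyme is 20nM. Values are scaled to 57 uM furafylline as maximal inhibition.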
The nature of test [12]: Stat Signaling Pathway (AID 446; active = well fitted curve in either direction with a large enough effect, not every such curve was filed as active;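 also: ME-180 cervical cancer cells given 40 pM IL-6 alongside compound; SIE-controlled beta-lactamase reporter measured as 460/530 nm FRET emission ratio; % is scaled to controls: 0 for no effect and ±100 for the full control effect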). In outline: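 Overnight-plated ME-180 cells bearing a STAT Inducible Element beta-lactamase reporter; 5 h co-exposure to compound and 40 pM IL-6; values normalized to 300 pM IL-6 and 125 nM JAK inhibitor controls.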
The target of test [13] is Glucocorticoid receptor (Homo sapiens) (UniProt P04150). Description: GR-EFC Redistribution (AID 451; calls by dose curve; also: potency is read from the fitted curve at half-maximal effect). Particulars: CHO-K1 GR-EFC translocation, beta-gal luminescence, 2 h. In outline:
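CHO-K1 cells stably expressing nuclear-localized β-gal enzyme acceptor and GR fused C-terminally to the enzyme donor fragment; ligand-driven nuclear translocation restores β-gal by complementation. Compounds titrated up to 46 uM final, 2 h at 37 °C; luminescence read.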

In test [14] the target is Cytochrome P450 2C9 (Homo sapiens) (UniProt P11712). The test is described as follows: qHTS Assay for Inhibitors and Substrates of Cytochrome P450 2C9 (AID 883). Also: potency is read from the fitted curve at half-maximal effect; nearly all actives have a fitted effect of over 60% in size. In a few lines: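 CYP2C9 deoxyluciferin hydroxylation, 37C, 60 min with NADPH regeneration; 10nM enzyme, 100uM Luciferin-H (KM). Glo detection reagent stopped reaction; luminescence normalized to sulphaphenazole (57uM) full inhibition.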

Test [15] can be described thus: NFAT Signaling Pathway (AID 444; active = well fitted curve in either direction with a large enough effect, not every such curve was filed as active). As to conditions: Jurkat NFAT-bla M1, carbachol, beta-lactamase ratio, 5 h; at 7.69 µM (top of the series). In outline:
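Jurkat cells carrying an NFAT-driven β-lactamase reporter and co-transfected muscarinic M1 receptor were treated with compound plus carbachol (1 uM final, an EC50 level) for 5 h at 37 °C. CCF4 loading followed for 1 h at RT; 460/530 nm ratio gave %activity.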

The target of test [16] is 3',5'-cyclic-AMP phosphodiesterase 4B (Homo sapiens) (UniProt Q07343). Description: qHTS Assay for Inhibitors of PDE-IV (AID 607; active = well fitted activation curve with a large enough effect in the main read-out, with a control signal flat, not every such curve was filed as active; also: % of control where 0% means no effect). In a few lines: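 Live HEK293 cells with a modified cyclic nucleotide-gated (CNG) channel report intracellular cAMP via membrane-potential dye fluorescence (ex 535/em 590 nm). Endogenous PDE-IV was targeted. Compounds were tested at up to 22.9 uM final; RO 20-1724 100 uM served as control.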

Test [17] addresses Cytochrome P450 2D6 (Homo sapiens) (UniProt P10635). The test is described as follows: qHTS Assay for Inhibitors and Substrates of Cytochrome P450 2D6 (AID 891). Also: potency is read from the fitted curve at half-maximal effect; nearly all actives have a fitted effect of over 60% in size. In outline:
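Luminescent read-out of luciferin formed by 5 nM human CYP2D6 demethylating 30 uM Luciferin-ME EGE (Km level) over 60 min at room temperature after NADPH regeneration addition. Data normalized to full inhibition by 1.43 uM quinidine.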

A short description of test [18]: qHTS Assay for Identification of Small Molecule Agonists for Hypoxia Response Element Signaling Pathway (AID 914; active = well fitted activation curve with a large enough effect in the signal ratio, with a control signal flat, not every such curve was filed as active; the % refers to the signal ratio; also: % of control where 0% means no effect). Particulars: ME-180 (cervical carcinoma) HRE-bla reporter, beta-lactamase ratio, CoCl2, 17 h; activation: stronger effect = higher value. In outline:
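Compounds in a titration series were added to ME-180 reporter cells alongside an EC50 level of CoCl2. After 17 hours, beta-lactamase activity was read as the 460nm/530nm emission ratio of CCF4, giving AC50 values.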

Test [19] deals with Glucocorticoid receptor (Homo sapiens) (UniProt P04150). Description: GR-GFP Redistribution (AID 450;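 active = compounds whose dose series gives a full or clear partial fitted curve of increased nuclear translocation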; also: potency is read from the fitted curve at half-maximal effect). As to conditions: U2OS GR-GFP nuclear translocation, laser cytometry, 2 h.
Where [20] appears, read: measured here: cell count channel max response.
The mark [21] stands for this setting: measured here: lipid channel max response.

Inconclusive results are not listed. Active and inactive are the calls of the source. Unless noted, calls follow the shape of the dose curve; as a rule, active = well fitted curve in the direction sought with a large enough effect; inconclusive = small, poorly fitted or top-dose-only effect, or another doubt; inactive = no such curve, though single readings can be large; an effect the other way counts as inactive or inconclusive.

Chain of Cytochrome P450 3A4 (Homo sapiens) (P08684 whole entry, looked up): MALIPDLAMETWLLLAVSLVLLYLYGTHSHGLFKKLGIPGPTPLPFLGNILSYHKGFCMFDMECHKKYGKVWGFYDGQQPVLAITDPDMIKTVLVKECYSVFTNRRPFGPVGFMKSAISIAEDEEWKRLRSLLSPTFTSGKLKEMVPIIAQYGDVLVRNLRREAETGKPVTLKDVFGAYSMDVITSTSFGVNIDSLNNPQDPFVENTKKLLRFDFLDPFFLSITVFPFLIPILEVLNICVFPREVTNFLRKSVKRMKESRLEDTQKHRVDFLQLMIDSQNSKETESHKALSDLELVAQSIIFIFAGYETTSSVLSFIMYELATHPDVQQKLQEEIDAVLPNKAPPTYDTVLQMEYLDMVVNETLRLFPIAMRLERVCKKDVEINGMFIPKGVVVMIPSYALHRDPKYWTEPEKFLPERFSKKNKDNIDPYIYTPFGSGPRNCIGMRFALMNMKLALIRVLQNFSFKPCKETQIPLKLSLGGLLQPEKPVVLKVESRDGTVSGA
Chain of Ubiquitin carboxyl-terminal hydrolase 1 (Homo sapiens) (O94782 whole entry, looked up): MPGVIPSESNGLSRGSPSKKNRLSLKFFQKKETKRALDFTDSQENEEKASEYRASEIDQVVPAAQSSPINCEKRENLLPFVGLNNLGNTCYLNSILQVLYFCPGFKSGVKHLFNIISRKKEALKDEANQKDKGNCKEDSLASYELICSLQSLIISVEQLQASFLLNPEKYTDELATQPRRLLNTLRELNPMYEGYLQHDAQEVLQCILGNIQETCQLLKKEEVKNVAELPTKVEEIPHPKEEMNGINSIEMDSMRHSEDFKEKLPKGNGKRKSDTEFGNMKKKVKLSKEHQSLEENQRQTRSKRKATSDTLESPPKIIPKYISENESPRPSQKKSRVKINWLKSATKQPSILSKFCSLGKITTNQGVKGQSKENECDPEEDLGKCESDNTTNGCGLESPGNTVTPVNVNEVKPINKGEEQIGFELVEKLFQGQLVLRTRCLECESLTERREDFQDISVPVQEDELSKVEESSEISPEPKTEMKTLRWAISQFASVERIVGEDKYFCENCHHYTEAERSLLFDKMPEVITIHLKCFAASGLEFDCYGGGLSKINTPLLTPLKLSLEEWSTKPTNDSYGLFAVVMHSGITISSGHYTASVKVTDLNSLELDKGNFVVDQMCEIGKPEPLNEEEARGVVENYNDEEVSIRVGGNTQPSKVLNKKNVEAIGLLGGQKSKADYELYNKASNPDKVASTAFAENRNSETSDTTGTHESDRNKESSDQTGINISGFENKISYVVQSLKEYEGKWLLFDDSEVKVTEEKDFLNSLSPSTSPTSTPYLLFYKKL
Chain of Glucocorticoid receptor (Homo sapiens) (P04150 whole entry, looked up, the tested form may be a part): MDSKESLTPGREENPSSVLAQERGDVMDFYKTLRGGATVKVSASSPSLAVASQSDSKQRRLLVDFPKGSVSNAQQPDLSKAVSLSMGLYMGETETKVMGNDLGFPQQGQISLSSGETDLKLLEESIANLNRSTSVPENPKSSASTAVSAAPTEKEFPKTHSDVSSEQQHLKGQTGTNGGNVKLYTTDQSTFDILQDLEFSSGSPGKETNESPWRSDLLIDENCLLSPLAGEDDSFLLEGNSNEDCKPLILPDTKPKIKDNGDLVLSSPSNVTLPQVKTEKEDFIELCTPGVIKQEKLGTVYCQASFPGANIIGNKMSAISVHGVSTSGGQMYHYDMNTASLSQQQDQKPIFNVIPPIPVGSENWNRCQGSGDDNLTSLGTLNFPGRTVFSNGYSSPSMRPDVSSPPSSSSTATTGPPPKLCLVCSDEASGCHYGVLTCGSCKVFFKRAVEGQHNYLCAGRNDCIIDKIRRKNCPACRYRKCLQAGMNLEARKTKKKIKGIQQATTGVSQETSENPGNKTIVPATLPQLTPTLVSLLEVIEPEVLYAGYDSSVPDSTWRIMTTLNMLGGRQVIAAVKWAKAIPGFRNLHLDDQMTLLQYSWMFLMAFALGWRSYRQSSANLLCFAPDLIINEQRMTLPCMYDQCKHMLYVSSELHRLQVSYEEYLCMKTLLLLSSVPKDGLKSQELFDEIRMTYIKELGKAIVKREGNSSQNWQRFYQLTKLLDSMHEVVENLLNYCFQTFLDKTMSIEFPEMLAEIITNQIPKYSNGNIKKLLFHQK
Chain of Cytochrome P450 1A2 (Homo sapiens) (P05177 whole entry, looked up): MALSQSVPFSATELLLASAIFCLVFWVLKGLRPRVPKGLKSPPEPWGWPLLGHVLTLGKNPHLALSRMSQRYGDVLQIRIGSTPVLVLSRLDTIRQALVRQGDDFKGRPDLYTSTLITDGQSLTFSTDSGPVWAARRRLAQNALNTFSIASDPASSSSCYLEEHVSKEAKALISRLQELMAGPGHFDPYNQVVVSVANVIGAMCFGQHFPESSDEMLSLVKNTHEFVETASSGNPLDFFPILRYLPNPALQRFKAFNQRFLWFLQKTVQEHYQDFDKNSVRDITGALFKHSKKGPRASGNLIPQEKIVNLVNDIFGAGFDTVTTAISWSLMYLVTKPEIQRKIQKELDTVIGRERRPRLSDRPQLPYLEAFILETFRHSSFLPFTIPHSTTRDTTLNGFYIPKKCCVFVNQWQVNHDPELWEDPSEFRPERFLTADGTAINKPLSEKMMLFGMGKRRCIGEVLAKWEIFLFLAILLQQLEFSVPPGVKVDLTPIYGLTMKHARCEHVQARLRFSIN
Chain of 3',5'-cyclic-AMP phosphodiesterase 4B (Homo sapiens) (Q07343 whole entry, looked up): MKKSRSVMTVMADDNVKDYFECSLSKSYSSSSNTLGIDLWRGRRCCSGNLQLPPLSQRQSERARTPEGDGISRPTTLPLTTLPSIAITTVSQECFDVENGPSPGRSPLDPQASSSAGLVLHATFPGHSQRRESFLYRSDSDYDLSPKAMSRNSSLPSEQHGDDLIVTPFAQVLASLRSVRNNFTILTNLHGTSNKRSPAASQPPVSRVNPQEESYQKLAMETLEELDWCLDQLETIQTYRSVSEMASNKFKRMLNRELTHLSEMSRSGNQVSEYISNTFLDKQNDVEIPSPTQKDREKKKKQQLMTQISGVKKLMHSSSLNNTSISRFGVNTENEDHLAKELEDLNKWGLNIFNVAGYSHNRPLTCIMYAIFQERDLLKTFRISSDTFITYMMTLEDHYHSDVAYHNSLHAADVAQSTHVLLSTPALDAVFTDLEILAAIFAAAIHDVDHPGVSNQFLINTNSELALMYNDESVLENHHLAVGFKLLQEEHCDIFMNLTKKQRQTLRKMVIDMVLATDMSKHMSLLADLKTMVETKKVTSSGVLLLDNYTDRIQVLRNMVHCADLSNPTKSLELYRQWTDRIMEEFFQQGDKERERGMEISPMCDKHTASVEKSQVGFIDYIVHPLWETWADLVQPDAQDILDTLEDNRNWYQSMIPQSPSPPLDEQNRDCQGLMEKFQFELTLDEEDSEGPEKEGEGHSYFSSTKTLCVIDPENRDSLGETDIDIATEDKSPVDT
Chain of Lysosomal acid glucosylceramidase (Homo sapiens) (P04062 whole entry, looked up): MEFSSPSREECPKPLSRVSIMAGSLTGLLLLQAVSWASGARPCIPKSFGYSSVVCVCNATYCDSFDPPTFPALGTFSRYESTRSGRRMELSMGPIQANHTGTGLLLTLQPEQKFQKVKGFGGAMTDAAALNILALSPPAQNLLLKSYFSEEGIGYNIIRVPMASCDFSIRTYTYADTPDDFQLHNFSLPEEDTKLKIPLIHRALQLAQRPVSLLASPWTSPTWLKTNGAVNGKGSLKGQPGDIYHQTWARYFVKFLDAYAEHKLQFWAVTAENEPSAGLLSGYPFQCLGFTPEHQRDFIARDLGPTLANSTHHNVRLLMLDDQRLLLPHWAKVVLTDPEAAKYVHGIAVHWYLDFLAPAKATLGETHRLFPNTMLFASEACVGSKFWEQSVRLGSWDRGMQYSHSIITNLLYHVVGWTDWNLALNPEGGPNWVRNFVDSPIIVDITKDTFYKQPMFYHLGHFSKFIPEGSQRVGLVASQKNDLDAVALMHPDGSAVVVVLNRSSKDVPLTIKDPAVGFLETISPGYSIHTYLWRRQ
Chain of Cytochrome P450 2C9 (Homo sapiens) (P11712 whole entry, looked up): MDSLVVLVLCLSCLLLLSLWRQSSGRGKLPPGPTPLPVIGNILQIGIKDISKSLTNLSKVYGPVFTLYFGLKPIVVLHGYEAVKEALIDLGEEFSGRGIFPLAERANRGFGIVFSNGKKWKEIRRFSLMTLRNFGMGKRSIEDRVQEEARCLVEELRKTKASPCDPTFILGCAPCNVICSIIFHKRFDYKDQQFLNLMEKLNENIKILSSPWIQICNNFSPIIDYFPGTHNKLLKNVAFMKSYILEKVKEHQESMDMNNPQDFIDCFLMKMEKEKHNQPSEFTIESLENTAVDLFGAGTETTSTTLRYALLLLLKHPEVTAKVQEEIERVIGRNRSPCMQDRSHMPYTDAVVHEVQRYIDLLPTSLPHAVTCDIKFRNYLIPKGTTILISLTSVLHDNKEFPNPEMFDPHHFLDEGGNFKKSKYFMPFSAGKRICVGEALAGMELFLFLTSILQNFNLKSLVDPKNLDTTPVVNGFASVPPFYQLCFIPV
Chain of Cytochrome P450 2D6 (Homo sapiens) (P10635 whole entry, looked up): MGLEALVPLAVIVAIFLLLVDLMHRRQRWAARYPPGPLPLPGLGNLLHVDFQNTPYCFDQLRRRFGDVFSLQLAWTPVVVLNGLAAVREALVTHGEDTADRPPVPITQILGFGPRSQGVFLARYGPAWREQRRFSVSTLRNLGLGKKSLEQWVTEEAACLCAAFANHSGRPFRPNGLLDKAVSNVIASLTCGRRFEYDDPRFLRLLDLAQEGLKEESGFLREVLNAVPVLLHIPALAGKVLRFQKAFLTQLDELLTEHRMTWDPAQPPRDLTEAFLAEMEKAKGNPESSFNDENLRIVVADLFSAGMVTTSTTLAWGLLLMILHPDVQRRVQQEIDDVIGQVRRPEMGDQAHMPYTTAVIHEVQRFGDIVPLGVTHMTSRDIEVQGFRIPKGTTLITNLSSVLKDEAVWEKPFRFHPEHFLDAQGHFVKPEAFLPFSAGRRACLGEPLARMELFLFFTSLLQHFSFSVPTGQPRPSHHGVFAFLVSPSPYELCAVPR

For the compound `CC(=O)OC1CC2C(C)(C)C(=O)C=C[C@]2(C)C2CC[C@]3(C)C(=CC(=O)OC3c3ccoc3)[C@]12C` (some centres not stated), in test [1], the Potency is 15.8 µM (active). Besides, the Potency entry in test [2] and in test [3] was “inactive” in each case. For the same compound, the activity change, negative = inhibition in test [4] (at 57.5 µM (top of the series)) was -3.77% (inactive). Moreover, the max response in [4] (setting [20]) came out at 5.48%; in [4] (setting [21]), 6.78%.

Take `O=C(NC[C@@H]1CCCCN1)c1cc(OCC(F)(F)F)ccc1OCC(F)(F)F`: in test [4] (at 25.7 µM (top of the series)), the activity change, negative = inhibition is -0.787% (inactive). Moreover, the max response was -18.7% in [4] (setting [20]) and -19.7% in test [4] (setting [21]).

For `C=C(C)C1Cc2c(ccc3c(=O)c4c(oc23)COc2cc(OC)c(OC)cc2-4)O1` (configuration not stated), the Potency result in test [1], in test [5], in [3] and in [6] was “inactive” in each case. The outcome in [7] was inactive.

With `C=CCc1ccc2c(c1)OCO2`, in test [8], the call was inactive. The Potency result in test [2], in test [5] and in test [6] was “inactive” each time. For the same compound, the activity change, negative = inhibition in test [4] (at 57.5 µM (top of the series)) was 12.7% (inactive). The max response in test [4] (setting [20]) was 13.6%; in [4] (setting [21]), 31.4%.

Turning to `O=C(Oc1ccccc1)N1CCC2(CC1)CN(Cc1ccncc1)C2`, the Potency in [9] was > 11.4 µM (inactive); in test [11], 10 µM (active); in [13], > 46 µM (inactive); in test [14], 3.16 µM (active). Further, the compound was called inactive in test [10], in test [12], in test [8] and in test [7]. For the same compound, the Potency entry in test [2] is “inactive”.

As for `CC(C)CN1CC[C@@]2(CCCN(C(=O)Oc3ccccc3)C2)C1`, the result in test [10], in test [12], in test [8] and in test [7] was inactive. Further, in test [15], the activity change, negative = inhibition was -1.09% (inactive). In addition, the Potency in test [13] is > 46 µM (inactive); in [17], 6.31 µM (active). The Potency entry in [16] and in test [2] was “inactive” each time. Also, the activation in test [18] was -4.64% (inactive).

For `CCCN1CCc2cccc3c2C1Cc1ccc(O)c(O)c1-3` (configuration not stated), the activity change, negative = inhibition in test [4] (at 57.5 µM (top of the series)) is 1.73% (inactive). In addition, the max response is -26.8% in test [4] (setting [20]) and -25.9% in test [4] (setting [21]).

Regarding `C[C@H](CCC(=O)O)[C@H]1CC[C@@H]2[C@H]3CC[C@H]4C[C@@H](O)CC[C@@]4(C)[C@H]3CC[C@]21C`, in [4] (at 25.7 µM (top of the series)), the activity change, negative = inhibition was 2.39% (inactive). Moreover, the figures for the max response in test [4] (setting [20]) and in test [4] (setting [21]) were -11.2% and -8.48%, respectively.

On to `CCC1CN2CCc3cc(OC)c(OC)cc3C2CC1CC1NCCc2cc(OC)c(OC)cc21` (configuration not stated), for which the activity change, negative = inhibition in test [4] (at 57.5 µM (top of the series)) was 7.1% (inactive). Moreover, the max response is -0.174% in [4] (setting [20]) and 8% in [4] (setting [21]).

As for `O=C1c2ccccc2-c2cccc3cccc1c23`, the Potency entry in test [2], in test [5], in test [3] and in test [6] was “inactive” each time. In addition, the activity change, negative = inhibition in [4] (at 57.5 µM (top of the series)) was 15.9% (inactive). Moreover, the max response worked out at 9.47% in test [4] (setting [20]) and 28.5% in test [4] (setting [21]).

`O=C(Nc1cccc(F)c1)N1CCCC2(CCN(C(=O)Oc3ccccc3)CC2)C1`: the Potency in test [9] was > 11.4 µM (inactive); in [11], 10 µM (active); in test [13], > 46 µM (inactive). For the same compound, the result in test [10], in test [12], in test [8] and in [7] was inactive. In [2], the Potency entry is “inactive”.

On to `C[C@@H](C(=O)O)c1ccc(-c2ccccc2)c(F)c1`, for which the activity change, negative = inhibition in test [4] (at 25.7 µM (top of the series)) was 2.45% (inactive). Further, the max response was found to be 2.3% in test [4] (setting [20]) and 1.21% in test [4] (setting [21]).

Consider `O=C(Oc1ccccc1)N1CCC2(CCN(Cc3nccs3)CC2)CC1`, for which the outcome in [10], in test [12], in test [8] and in test [7] was inactive. Moreover, the Potency result in [11] and in [1] was “inactive” each time. Further, the Potency was > 46 µM (inactive) in [13] and 25.1 µM (active) in [2].

On to `Cc1nnc2ccc(-c3cccc(C(F)(F)F)c3)nn12`, for which the Potency in [19] and in test [13] was > 46 µM (inactive) each time. For the same compound, the result in test [8] and in test [7] was inactive. In addition, the Potency result in [16], in test [2] and in test [6] was “inactive” throughout.
